Data published in PubChem BioAssay AID651644 (National Center for Advancing Translational Sciences (NCATS), 2012).
About 750 (0.21%) of roughly 360,000 compounds were called active. Not shown: some 2% with an inconclusive outcome. Calls follow the shape of the dose curve; as a rule, active = well fitted falling curve with a large enough effect; inconclusive = small, poorly fitted or top-dose-only effect; inactive = no such curve, though single readings can be large or run the other way. Shown is part of a subset that was picked to be rich in actives.

Test: qHTS Assay for Inhibitors of the HIV-1 protein Vpr; also: nearly all actives have a fitted effect of over 50% in size
Conditions: S. pombe RE007 Vpr strain, BacTiter-Glo ATP luminescence, 24 h; series mostly up to 92.2 µM; activity change, negative = less growth: at the top concentration
Source text: Human immunodeficiency virus type 1 (HIV-1), the causative agent of AIDS, contains a protein called viral protein R (Vpr) that plays an important role in the viral life cycle and the pathogenesis of HIV-1.
These Vpr specific activities include cytoplasmic-nuclear shuttling, induction of cell cycle G2 arrest and cell killing. The cytoplasmic-nuclear shuttling is believed to participate in nuclear transport of the proviral integration complex (PIC). The cell cycle G2 arrest induced by Vpr is thought to suppress human immune functions by preventing T cell clonal expansion and to provide an optimized cellular environment for maximal levels of viral replication. In addition, Vpr induces apoptosis, which may contribute to the depletion of CD4 T cells in HIV-infected patients. Since the Vpr-specific activities have been linked to such clinical manifestation of AIDS as activation of viral replication, suppression of host immune responses and depletion of CD4+ T-lymphocytes, identification of new molecular probes that can inhibit the Vpr activities could potentially provide a new approach to reduce Vpr-mediated detrimental effects in HIV-infected patients, and thus prolong patient's lives. Currently, there are no anti-Vpr drugs.
A fission yeast (Schizosaccharomyces pombe) model system for the Vpr studies has been developed which measures HIV-1 Vpr-induced cell death. This assay will be used for to screen the NIH Molecular Libraries Small Molecule Repository (MLSMR) identify small molecule HIV-1 Vpr inhibitors.
NIH Chemical Genomics Center [NCGC]
NIH Molecular Libraries Probe Centers Network [MLPCN]
Assay Submitter (PI): Richard Zhao, University of Maryland
The fission yeast RE007 strain was used, which carries a single integrated copy of HIV-1 vpr gene in the yeast chromosome. The starting culture was frozen stock 100ul of yeast RE007 in 150ml of *PMG+AL medium, Incubation in 30 degree plus 99% humidity for 18 hours. Next day dispensed 2.5ul of PMG+AL medium in each well to 1536 well white solid plate, then 23nL compound were delivered to each well using a pin tool. Check OD for overnight culture and add cell density at 0.01 for each well, incubation in 30 degree plus 99% humidity for 24 hours. After add 5 ul of *BacTiter/Glo detect reagent to each well at room temperature for 5 minutes then to red out results with Viewlux CCD camera.
% is scaled to controls: 0 for no effect and ±100 for the full control effect; potency is read from the fitted curve at half-maximal effect.

| SMILES | Potency | activity change, negative = less growth |
| --- | --- | --- |
| CC(C)OC(=O)c1ccc(NCc2cc(O)ccc2O)cc1Cl | 28.2 µM (active) | – |
| Cc1ccc(S(=O)(=O)N(CC(=O)Nc2cccnc2)c2ccc(Br)cc2)cc1 | – | -3.78% (inactive) |
| Cc1ccc(CN(Cc2cccnc2)C(=S)Nc2cc(Cl)ccc2C)cc1 | – | -11% (inactive) |
| COC(=O)c1ccc(CNC(=O)c2ccc3oc(C(C)C)nc3c2)cc1 | – | -1.64% (inactive) |
| O=C(O)c1ccc(NN=CC2=C(N3CCOCC3)/C(=C/c3ccccc3)CC2)cc1 | 35.5 µM (active) | – |
| Cc1ccc(C)c(OCCC(=O)OCC(=O)N2CCN(c3ccccc3)CC2)c1 | – | -7.5% (inactive) |
| COc1ccc(-c2cc(C3CCN(c4ncccc4[N+](=O)[O-])CC3)[nH]n2)cc1 | – | 12% (inactive) |
| CCOc1ccc(C(=O)CCC(=O)NC2=NCCS2)cc1 | – | -25.9% (inactive) |
| O=C1NC(=O)N(c2ccccc2)C(=O)/C1=C/c1ccc([N+](=O)[O-])s1 | 28.2 µM (active) | – |
| O=C(CNCc1cccs1)Nc1cc(S(=O)(=O)N2CCCC2)ccc1Cl | – | 12.6% (inactive) |
| COc1ccc(N2C(=O)C(CC(=O)Nc3ccccc3)N(Cc3ccc(OC)c(OC)c3)C2=O)cc1 (configuration not stated) | – | 6.5% (inactive) |
| CCc1nc2c(OCCOc3ccccc3)cccn2c1N(C=O)Cc1ccc(OC)cc1 | – | -28.1% (inactive) |
| O=C(Cn1nnc2ccccc2c1=O)Nc1cc(C(F)(F)F)ccc1N1CCOCC1 | – | 1.55% (inactive) |
| CCOc1ccc2[nH]c3nc(SCC(=O)NC4CCCC4)nnc3c2c1 | – | 5.5% (inactive) |
| CCOc1ccc(NCCC(=O)c2ccc3c(c2)OCO3)cc1 | 31.6 µM (active) | – |
| CC(C)CN(C(=O)CN1CCN(S(=O)(=O)c2ccccc2)CC1)c1c(N)n(CC(C)C)c(=O)[nH]c1=O | – | -0.551% (inactive) |
| COc1ccc(N=C2C=CC(=O)O2)cc1 | 8.91 µM (active) | – |
| O=C(C(=O)N1CCN(c2ccccc2)CC1)c1ccc2c(c1)OCO2 | – | -7.63% (inactive) |
| COC1=CC(=O)OC(c2ccc(OC)cc2)C1 (configuration not stated) | – | 3.06% (inactive) |
| COc1ccc(C(=O)Nc2ccccc2C(=O)N/N=C/c2ccc(O)c(OC)c2)cc1 | 7.94 µM (active) | – |
| COc1ccc(CCN(C)C(=O)C23CC4CC(CC(Cl)(C4)C2)C3)cc1OC | – | 10.3% (inactive) |

| SMILES | Potency | activity change, negative = less growth |
| --- | --- | --- |
| Cc1cccc(C(=O)N2CCCC(Nc3ccc(C(C)C)cc3)C2)n1 (configuration not stated) | – | -10.3% (inactive) |
| COc1ccc(-c2ccc3c(c2)[C@@H]2C[C@H](N(C)S(=O)(=O)c4ccccc4)[C@H]([C@H](C)O)C(=O)N2CC3)cc1 | – | 0.603% (inactive) |
| CCC(c1nnc(SCC(=O)NNC(=O)c2ccccc2)n1Cc1ccccc1)N(C)C (configuration not stated) | – | 4.7% (inactive) |
| O=C(Cn1cc(C(F)(F)F)ccc1=O)Nc1ccc2c(c1)OCCO2 | – | 1.56% (inactive) |
| O=C(NCC1CCCCC1)c1cc(S(=O)(=O)N2CCCCC2)ccc1N1CCOCC1 | – | -20.1% (inactive) |
| O=C(Nc1cccc2ccccc12)NC1CC1 | – | -17% (inactive) |
| CC1(C(=O)NS(=O)(=O)c2ccc3ccccc3c2)CCN1C(=O)C1(c2ccc(Cl)cc2)CCC1 (configuration not stated) | – | 11.9% (inactive) |
| S=C(Cc1ccc(Cl)cc1)N1CCOCC1 | – | -11.5% (inactive) |
| Cc1ccc(S(=O)(=O)NCC(=O)N(CC(=O)NC(C)(C)C)Cc2cccs2)cc1 | – | 4.4% (inactive) |
| CC(NC(=O)COC(=O)c1ccc(Cl)cc1O)c1ccc(F)cc1 (configuration not stated) | – | 14.6% (inactive) |
| CC(NC(=O)COC(=O)C1CCN(S(=O)(=O)c2ccccc2C(F)(F)F)CC1)c1ccccc1 (configuration not stated) | – | -18.4% (inactive) |
| Cc1nnsc1C(=O)Nc1cccc(Cl)c1C | – | -7.71% (inactive) |
| COc1cccc(C(C(=O)NC2CCCC2)N(C(=O)c2ccco2)c2cccc(C(C)=O)c2)c1OC (configuration not stated) | – | -5.9% (inactive) |
| CSc1c(SCc2ccccc2)cnn(Cc2ccccc2)c1=O | – | 8.78% (inactive) |
| C[C@H](CO)N1C[C@H](C)[C@@H](CN(C)Cc2ccc3c(c2)OCO3)OCc2cnnn2CCCC1=O | – | 3.04% (inactive) |
| O=C(CN1CCN(c2ncccn2)CC1)Nc1ccccc1C(F)(F)F | – | 3.69% (inactive) |
| COc1ccc(C(C)NC(=O)C2CCCC2)cc1 (configuration not stated) | – | 16.1% (inactive) |
| COc1ccc(C(=O)NC2CC2)cc1OC1CCN(Cc2ccc(SC)cc2)CC1 | – | 5.43% (inactive) |
| CC1(C)C(c2cccs2)=[N+]([O-])C2(CCCCC2=O)N1O (configuration not stated) | – | 2.59% (inactive) |
| CCOc1ccc(-c2ccc(SCC(=O)N3CCOCC3)nn2)cc1 | – | 1.07% (inactive) |
| O=C(CN(CC1CCCO1)C(=O)CNS(=O)(=O)c1ccccc1)NCc1ccccc1 (configuration not stated) | – | 10.6% (inactive) |

| SMILES | Potency | activity change, negative = less growth |
| --- | --- | --- |
| CC(=O)c1ccc(N2Cc3ccccc3C2)cc1 | – | -0.524% (inactive) |
| CCOc1ccc(CCNC(=O)COC(=O)c2ccc(F)c(S(=O)(=O)N3CCOCC3)c2)cc1OCC | – | 15.6% (inactive) |
| CCOc1ccc(C(C(=O)NCCOC)N(CCOC)C(=O)CCC(=O)Nc2ccccn2)cc1 (configuration not stated) | – | -3.53% (inactive) |
| Cc1ccc(Cl)c(NC(=O)CN(C)CC(=O)Nc2ccc(F)c(F)c2F)c1Cl | – | -12.7% (inactive) |
| CC1=C(C(=O)Nc2ccccc2)S(=O)(=O)CCO1 | – | 14.7% (inactive) |
| CC1CCCN(CCCNC(=O)CN2C(=O)COc3ccc(S(=O)(=O)N4CCOCC4)cc32)C1 (configuration not stated) | – | -1.37% (inactive) |
| CCc1nnc(NC(=O)CSCc2cc(=O)n3cc(C)sc3n2)s1 | – | 7.37% (inactive) |
| O=C1CSC(=S)N1/N=C/c1ccc(O)c([N+](=O)[O-])c1 | 28.2 µM (active) | – |
| O=C(COC(=O)CCCNC(=O)c1ccc(Cl)cc1)Nc1cc(Cl)ccc1Cl | – | 0.174% (inactive) |
| Cc1ccc(S(=O)(=O)N(CC(O)CN2C(=O)NC(C)(C)C2=O)c2cccc([N+](=O)[O-])c2)cc1 (configuration not stated) | – | 51.3% (inactive) |
| CC1c2nc3ccccc3n2C(CC(=O)NCCCN2CCOCC2)C(=O)N1Cc1ccccc1 (configuration not stated) | – | -6.07% (inactive) |
| CC1CCc2c(sc3nc4n(c(=O)c23)CCS4)C1 (configuration not stated) | 12.6 µM (active) | – |
| COc1ccc(C(O)C(O)(C(=O)OC(C)C)c2ccc(C)cc2)cc1 (configuration not stated) | – | 2.24% (inactive) |
| CN(O)C(=S)c1ccccc1 | 12.6 µM (active) | – |
| COc1cccc(NCCC(=O)c2cccc([N+](=O)[O-])c2)c1 | – | -24.8% (inactive) |
| NNc1cccc(C=Cc2ccccc2)cc1=O | 28.2 µM (active) | – |
| COc1ccc(-c2csc3nc(-c4ccccc4F)oc(=O)c23)cc1OC | – | 26.5% (inactive) |
| Cc1ccccc1-n1nc(C)c2c1N=C1C(Cl)=CC(Cl)=CN1C2c1ccc(C(=O)O)cc1 (configuration not stated) | – | -12% (inactive) |
| CN(C)C(CNC(=O)c1cc(Br)c(Br)s1)c1ccco1 (configuration not stated) | – | 3.37% (inactive) |
| O=C(Nc1ccc(Br)cn1)c1ccc([N+](=O)[O-])o1 | 17.8 µM (active) | – |
